By inhibition is commonly meant the relative decrease from the control value, in per cent.

The target of test [1] is Tyrosine-protein kinase CSK (Homo sapiens) (UniProt P41240). As to conditions: at 1 µM.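 Also: each value is an averaged inhibition reading.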
The target of test [2] is T1, Discoidin domain-containing receptor 2 (Homo sapiens) (UniProt Q16832).
T1 sequence (whole entry): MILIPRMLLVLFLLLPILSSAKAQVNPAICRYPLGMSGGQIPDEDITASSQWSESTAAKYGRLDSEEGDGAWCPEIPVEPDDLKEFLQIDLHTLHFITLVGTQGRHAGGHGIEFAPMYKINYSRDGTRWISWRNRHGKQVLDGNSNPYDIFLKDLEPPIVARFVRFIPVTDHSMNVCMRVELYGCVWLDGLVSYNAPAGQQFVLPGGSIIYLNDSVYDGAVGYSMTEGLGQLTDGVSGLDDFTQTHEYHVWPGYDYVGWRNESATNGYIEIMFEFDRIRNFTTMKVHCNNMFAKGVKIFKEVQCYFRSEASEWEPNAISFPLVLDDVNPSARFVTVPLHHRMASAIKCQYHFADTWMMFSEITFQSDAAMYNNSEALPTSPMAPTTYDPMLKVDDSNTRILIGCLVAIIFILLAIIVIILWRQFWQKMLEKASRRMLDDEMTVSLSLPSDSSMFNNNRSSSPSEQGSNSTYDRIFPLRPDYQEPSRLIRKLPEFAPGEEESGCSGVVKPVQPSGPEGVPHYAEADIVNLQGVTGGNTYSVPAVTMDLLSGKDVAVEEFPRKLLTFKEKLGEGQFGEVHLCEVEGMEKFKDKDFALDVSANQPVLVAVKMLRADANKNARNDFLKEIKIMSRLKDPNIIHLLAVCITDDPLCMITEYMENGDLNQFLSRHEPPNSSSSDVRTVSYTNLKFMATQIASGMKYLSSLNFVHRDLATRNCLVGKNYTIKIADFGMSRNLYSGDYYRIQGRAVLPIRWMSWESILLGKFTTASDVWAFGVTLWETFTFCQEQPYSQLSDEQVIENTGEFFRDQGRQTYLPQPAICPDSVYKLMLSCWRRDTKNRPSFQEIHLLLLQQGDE
As to conditions: at 0.1 µM.

The target in test [3] is T1, Discoidin domain-containing receptor 2 (Homo sapiens). The note with it: at 1 µM.
Test [4] has as its target Epidermal growth factor receptor (Homo sapiens) (UniProt P00533). As to conditions: at 0.1 µM.
Test [5] has the same target. As to conditions: at 1 µM.
Test [6] deals with Epidermal growth factor receptor (Homo sapiens), P00533 [L858R]. As to conditions: at 0.1 µM.
Sequence of Epidermal growth factor receptor (Homo sapiens), P00533 [L858R] (P00533 whole entry L858R): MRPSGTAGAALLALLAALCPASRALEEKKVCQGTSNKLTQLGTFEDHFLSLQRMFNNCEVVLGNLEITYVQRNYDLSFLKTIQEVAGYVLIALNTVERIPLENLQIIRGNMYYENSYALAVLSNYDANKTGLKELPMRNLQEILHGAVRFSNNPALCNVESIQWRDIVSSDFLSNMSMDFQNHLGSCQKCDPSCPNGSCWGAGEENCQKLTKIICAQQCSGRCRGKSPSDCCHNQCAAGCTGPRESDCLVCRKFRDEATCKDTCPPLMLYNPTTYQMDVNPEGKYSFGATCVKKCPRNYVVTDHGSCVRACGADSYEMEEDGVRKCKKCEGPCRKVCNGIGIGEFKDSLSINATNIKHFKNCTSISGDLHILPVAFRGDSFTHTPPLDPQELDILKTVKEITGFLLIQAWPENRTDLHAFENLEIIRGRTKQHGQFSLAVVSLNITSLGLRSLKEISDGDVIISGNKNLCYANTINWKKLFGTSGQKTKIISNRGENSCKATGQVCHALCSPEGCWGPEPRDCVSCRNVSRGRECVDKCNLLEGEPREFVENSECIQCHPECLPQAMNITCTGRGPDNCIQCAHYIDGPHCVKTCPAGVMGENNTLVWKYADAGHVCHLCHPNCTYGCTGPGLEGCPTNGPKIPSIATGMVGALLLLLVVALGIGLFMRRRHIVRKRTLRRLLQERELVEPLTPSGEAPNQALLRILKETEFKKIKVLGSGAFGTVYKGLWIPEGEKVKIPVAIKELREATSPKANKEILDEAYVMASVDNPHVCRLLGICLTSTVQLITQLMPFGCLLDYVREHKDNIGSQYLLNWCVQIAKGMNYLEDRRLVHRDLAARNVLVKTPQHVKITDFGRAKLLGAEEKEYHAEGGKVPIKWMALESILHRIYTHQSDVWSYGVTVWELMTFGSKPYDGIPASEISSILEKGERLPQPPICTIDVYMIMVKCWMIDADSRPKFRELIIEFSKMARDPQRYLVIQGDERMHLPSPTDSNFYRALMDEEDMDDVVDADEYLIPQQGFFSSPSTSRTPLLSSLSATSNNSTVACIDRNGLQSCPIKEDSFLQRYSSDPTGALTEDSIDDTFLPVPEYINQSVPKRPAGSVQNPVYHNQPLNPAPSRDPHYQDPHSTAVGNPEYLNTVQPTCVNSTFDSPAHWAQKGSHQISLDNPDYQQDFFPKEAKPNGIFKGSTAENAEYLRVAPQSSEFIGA
Test [7] has the same test system. The note with it: at 1 µM.
Test [8] relates to Epidermal growth factor receptor (Homo sapiens), P00533 [L861Q]. As to conditions: at 0.1 µM.
Sequence of Epidermal growth factor receptor (Homo sapiens), P00533 [L861Q] (P00533 whole entry L861Q): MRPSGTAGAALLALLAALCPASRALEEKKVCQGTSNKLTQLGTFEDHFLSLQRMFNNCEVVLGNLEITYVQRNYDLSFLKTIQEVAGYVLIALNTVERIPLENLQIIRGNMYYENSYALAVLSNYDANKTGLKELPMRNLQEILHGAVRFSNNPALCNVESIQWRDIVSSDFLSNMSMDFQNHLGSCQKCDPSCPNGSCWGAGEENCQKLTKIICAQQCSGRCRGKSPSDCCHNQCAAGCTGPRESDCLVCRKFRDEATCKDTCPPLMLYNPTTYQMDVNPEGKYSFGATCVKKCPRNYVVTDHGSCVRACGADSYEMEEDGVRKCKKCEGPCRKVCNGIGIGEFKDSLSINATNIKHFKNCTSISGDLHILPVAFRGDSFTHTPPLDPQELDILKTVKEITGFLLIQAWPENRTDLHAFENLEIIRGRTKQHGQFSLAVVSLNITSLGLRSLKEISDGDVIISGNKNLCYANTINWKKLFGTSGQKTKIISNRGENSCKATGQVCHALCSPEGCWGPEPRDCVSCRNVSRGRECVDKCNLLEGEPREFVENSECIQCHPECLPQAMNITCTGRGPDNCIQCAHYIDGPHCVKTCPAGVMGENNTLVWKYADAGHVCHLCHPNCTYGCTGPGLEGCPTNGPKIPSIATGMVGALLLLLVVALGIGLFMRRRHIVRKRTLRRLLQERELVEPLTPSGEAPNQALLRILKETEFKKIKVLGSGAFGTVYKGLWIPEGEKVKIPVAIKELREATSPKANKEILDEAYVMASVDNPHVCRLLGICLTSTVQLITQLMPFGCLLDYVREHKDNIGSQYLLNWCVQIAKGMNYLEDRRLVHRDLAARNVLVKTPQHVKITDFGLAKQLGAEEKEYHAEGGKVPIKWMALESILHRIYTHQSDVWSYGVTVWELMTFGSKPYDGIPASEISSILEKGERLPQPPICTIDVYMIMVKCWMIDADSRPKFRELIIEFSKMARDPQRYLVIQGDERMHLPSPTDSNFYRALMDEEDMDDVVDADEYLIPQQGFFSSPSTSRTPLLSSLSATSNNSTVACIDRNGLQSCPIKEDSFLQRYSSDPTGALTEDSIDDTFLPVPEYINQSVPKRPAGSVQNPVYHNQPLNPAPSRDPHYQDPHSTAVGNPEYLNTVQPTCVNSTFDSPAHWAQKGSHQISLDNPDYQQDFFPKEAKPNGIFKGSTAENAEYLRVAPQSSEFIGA
Test [9] has the same test system. The note with it: at 1 µM.
The test system of test [10] is Epidermal growth factor receptor (Homo sapiens), P00533 [T790M]. The note with it: at 0.1 µM.
For test [11] the test system is unchanged. The note with it: at 1 µM.
Test [12] has as its system Epidermal growth factor receptor (Homo sapiens), P00533 [L858R,T790M]. The note with it: at 0.1 µM.
Test [13] has the same test system. The note with it: at 1 µM.
In test [14] the target is Ephrin type-A receptor 2 (Homo sapiens) (UniProt P29317). The note with it: at 0.1 µM.
Sequence of Ephrin type-A receptor 2 (Homo sapiens) (P29317 whole entry): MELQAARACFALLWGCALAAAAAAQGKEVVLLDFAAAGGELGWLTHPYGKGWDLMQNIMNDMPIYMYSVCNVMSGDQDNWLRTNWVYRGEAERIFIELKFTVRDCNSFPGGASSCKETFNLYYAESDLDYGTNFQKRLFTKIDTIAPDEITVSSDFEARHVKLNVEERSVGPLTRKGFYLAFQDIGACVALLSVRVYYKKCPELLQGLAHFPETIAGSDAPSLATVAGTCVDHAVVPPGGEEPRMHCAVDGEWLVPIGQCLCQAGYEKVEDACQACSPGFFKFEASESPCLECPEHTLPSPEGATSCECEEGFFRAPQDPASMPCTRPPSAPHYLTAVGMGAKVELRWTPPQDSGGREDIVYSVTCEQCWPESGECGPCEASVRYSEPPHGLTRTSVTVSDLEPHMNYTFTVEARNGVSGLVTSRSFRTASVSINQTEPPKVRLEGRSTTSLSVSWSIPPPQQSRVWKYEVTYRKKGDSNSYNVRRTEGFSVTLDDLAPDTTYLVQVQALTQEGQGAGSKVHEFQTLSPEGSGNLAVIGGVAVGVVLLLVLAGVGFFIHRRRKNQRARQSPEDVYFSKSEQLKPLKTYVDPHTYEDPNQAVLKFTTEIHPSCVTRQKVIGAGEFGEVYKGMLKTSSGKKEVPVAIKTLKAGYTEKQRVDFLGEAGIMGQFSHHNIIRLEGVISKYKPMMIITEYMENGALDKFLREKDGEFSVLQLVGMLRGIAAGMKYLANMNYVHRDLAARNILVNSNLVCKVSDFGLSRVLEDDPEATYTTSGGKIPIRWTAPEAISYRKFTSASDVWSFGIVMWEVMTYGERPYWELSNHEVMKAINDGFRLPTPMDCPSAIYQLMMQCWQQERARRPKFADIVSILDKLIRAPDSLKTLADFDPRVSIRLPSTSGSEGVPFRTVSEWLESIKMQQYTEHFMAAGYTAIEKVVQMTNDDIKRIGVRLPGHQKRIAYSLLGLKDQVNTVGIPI
The target is the same in test [15]. As to conditions: at 1 µM.
In test [16] the target is T2, Ephrin type-A receptor 3 (Homo sapiens) (UniProt P29320).
T2 sequence (whole entry): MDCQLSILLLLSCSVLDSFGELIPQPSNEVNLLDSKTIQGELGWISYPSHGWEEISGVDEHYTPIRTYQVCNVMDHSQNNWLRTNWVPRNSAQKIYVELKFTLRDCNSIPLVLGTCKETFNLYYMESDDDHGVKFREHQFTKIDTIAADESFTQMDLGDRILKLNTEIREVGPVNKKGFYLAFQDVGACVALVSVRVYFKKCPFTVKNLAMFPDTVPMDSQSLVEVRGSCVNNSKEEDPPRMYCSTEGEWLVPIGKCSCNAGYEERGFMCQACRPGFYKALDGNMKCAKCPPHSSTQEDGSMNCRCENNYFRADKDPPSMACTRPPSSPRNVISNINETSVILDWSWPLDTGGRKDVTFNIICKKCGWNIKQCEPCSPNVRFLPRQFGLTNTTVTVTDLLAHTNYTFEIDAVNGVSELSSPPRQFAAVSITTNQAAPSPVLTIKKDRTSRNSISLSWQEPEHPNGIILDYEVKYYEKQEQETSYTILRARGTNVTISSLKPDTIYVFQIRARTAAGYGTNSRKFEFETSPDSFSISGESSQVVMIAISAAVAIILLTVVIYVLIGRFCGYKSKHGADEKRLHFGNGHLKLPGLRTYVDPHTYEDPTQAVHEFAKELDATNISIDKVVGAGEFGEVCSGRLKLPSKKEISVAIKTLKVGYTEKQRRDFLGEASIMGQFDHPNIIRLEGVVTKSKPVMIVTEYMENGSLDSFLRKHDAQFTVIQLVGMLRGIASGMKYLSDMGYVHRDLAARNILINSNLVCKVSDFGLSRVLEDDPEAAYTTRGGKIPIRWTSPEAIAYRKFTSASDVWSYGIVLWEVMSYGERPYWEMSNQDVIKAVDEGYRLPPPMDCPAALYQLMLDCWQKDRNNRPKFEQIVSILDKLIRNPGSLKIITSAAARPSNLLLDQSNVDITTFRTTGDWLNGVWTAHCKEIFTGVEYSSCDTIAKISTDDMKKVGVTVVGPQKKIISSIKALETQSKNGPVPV
As to conditions: at 0.1 µM.

Test [17] concerns the target T2, Ephrin type-A receptor 3 (Homo sapiens). As to conditions: at 1 µM.
The target of test [18] is Ephrin type-A receptor 4 (Homo sapiens) (UniProt P54764). As to conditions: at 0.1 µM.
Test [19] has the same target. As to conditions: at 1 µM.
The target in test [20] is T3, Ephrin type-B receptor 2 (Homo sapiens) (UniProt P29323).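 Also: reported as mean inhibition of EPHB2, from the GSK PKIS dataset.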
T3 sequence (whole entry): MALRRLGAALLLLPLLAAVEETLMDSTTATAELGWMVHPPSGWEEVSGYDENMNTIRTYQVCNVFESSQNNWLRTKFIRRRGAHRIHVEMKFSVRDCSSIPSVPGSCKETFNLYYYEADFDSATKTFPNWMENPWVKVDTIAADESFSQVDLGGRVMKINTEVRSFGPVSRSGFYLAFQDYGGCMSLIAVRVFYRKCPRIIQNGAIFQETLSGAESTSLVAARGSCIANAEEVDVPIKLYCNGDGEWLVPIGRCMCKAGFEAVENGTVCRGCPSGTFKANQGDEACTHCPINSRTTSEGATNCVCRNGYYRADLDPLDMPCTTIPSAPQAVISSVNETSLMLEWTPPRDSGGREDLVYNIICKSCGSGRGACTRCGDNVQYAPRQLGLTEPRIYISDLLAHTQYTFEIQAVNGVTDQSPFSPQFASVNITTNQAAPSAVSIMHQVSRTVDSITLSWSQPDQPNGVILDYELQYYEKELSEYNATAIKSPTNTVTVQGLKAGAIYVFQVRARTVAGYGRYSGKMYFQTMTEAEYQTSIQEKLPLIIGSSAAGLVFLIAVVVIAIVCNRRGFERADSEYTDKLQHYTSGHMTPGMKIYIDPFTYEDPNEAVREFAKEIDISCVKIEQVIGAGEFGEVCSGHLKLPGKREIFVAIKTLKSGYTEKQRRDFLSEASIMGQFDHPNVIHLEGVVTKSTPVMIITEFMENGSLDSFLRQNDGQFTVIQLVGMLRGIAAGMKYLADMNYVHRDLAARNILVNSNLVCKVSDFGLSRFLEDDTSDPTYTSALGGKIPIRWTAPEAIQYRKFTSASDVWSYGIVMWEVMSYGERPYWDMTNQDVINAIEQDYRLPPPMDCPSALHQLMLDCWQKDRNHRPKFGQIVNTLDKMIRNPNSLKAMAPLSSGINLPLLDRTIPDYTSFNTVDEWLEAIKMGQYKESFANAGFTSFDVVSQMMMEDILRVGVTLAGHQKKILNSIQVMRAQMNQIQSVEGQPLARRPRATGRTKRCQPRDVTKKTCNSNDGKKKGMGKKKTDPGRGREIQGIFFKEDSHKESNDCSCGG
The note with it: at 0.1 µM.

Sequence of Epidermal growth factor receptor (Homo sapiens) (P00533 whole entry): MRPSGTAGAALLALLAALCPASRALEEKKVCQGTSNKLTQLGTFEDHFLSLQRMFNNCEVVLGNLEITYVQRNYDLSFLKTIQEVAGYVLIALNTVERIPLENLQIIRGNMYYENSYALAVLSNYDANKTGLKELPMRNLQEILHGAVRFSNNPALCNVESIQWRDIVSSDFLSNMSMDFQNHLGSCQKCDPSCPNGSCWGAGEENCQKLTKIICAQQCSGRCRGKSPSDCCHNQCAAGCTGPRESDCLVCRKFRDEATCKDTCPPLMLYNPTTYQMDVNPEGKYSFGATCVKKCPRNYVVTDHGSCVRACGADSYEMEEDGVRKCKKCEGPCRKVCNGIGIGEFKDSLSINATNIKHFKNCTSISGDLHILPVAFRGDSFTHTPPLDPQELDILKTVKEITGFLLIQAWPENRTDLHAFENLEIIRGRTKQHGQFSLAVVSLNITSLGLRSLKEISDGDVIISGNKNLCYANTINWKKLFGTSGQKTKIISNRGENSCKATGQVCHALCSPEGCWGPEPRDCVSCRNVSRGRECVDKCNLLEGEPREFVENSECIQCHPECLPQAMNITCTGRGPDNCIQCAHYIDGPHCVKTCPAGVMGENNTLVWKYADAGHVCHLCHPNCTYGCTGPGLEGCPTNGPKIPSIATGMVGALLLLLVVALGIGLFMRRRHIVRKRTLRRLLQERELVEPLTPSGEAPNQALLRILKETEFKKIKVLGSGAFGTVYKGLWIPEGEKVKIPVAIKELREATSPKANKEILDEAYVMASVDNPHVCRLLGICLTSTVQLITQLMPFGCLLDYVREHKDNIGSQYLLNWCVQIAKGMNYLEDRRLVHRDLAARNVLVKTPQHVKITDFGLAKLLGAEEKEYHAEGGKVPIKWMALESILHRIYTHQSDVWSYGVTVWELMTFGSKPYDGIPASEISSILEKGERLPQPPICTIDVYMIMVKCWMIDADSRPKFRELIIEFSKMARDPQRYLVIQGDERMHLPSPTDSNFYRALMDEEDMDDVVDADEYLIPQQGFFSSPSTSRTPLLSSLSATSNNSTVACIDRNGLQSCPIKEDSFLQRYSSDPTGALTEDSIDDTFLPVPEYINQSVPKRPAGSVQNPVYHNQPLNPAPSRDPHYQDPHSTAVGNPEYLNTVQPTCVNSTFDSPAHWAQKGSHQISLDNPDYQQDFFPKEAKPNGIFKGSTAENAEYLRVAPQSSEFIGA
Sequence of Tyrosine-protein kinase CSK (Homo sapiens) (P41240 2-450 limits assumed): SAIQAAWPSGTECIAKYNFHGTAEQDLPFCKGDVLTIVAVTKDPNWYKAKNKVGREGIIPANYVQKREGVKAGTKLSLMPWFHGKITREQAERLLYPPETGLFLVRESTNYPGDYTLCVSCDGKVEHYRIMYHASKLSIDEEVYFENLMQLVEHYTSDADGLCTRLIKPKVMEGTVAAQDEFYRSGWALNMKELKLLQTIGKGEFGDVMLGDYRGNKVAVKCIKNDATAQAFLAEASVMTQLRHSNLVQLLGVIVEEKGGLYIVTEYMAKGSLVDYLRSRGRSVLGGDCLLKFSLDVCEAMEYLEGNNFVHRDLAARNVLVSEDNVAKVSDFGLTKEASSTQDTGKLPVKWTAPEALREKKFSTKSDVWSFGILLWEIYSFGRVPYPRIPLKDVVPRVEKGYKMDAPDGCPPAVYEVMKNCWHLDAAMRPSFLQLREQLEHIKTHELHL

Turning to `O=C1Nc2ccc(C(=O)c3ccco3)cc2C1=Cc1cc(Cl)c(O)c(Cl)c1`, the inhibition amounted to 7.85% in test [1]; 2.1% in test [2]; 6.8% in test [3]; 1.89% in [4]; 5.16% in test [5]; 4.06% in test [6]. In addition, the inhibition is 13.7% in [7]; 3.88% in test [8]; 19.6% in test [9]; 1.42% in [10]; 1.86% in test [11]; 1.63% in test [12]. The inhibition was 4.94% in [13]; -2.48% in test [14]; -0.21% in [15]; 2.92% in test [16]; 6.1% in test [17]; 8.25% in [18]. Further, the inhibition in test [19] was 14.3%; in [20], 10.7%.

On to `O=C(Nc1n[nH]c2nc(-c3ccco3)c(Br)cc12)C1CC1`, for which the inhibition in test [1] was determined as 4.14%; in test [2], 0.37%; in test [3], 2.85%; in [4], 2.5%; in test [5] it was 5.12%; in [6], 3.62%. Also, the inhibition is 0.54% in test [7]; 0.96% in test [8]; 1.89% in test [9]; 1.4% in test [10]; -0.71% in [11]; 5.44% in test [12]. Besides, the inhibition turned out to be 0.25% in [13]; 1.53% in [14]; 1.29% in test [15]; 6.55% in test [16]; 4.24% in [17]; 7.41% in [18]. For the same compound, the results for the inhibition in [19] and in test [20] were 2.95% and 7.31%, respectively.

In the case of `COc1ccc(COc2ccc(Cc3cnc(N)nc3N)cc2OC)cc1`, the inhibition was -3.17% in test [1]; 8.57% in test [2]; 8.13% in test [3]; -0.51% in [4]; 5.41% in test [5]; 0.93% in test [6]. In addition, the inhibition was -1.26% in test [7]; -1.47% in test [8]; -1.95% in test [9]; -2.86% in test [11]; 2.14% in [12]; -1.75% in [13]. The inhibition is 2.27% in test [14]; 2.74% in test [15]; -0.07% in test [16]; 0.08% in test [17]; 1.25% in test [18]; -0.14% in [19]. Moreover, the inhibition in [20] is 1.4%.

`Fc1cccc(COc2ccc(Nc3ncnc4sc(-c5cccs5)cc34)cc2Cl)c1`: the inhibition in test [1] was 3.11%; in test [2], -0.48%; in test [3], 0.6%; in [14] it was -3.04%; in test [15], -2.75%; in test [16] it was -3.5%. Moreover, the inhibition is -1.54% in test [17], -0.88% in test [18], 2.82% in test [19] and 5.23% in test [20].

Regarding `Cc1nn(C)c2cc(N(C)c3ccnc(Nc4cccc(S(N)(=O)=O)c4)n3)ccc12`, the inhibition was 22.4% in test [1]; -2.88% in test [2]; 5.33% in test [4]; 13.9% in [5]; 1.02% in test [6]; 16% in test [7]. Also, the inhibition in [8] worked out at 2.56%; in test [9], 9.38%; in test [10], 1.34%; in [11] it was 7.49%; in test [12] it was 1.34%; in [13], 12.7%. Also, the inhibition in test [14] amounted to 1.28%; in test [15] it was 18.6%; in test [16], 6.82%; in test [17] it was 16.5%; in [18] it was 12.2%; in [19] it was 43.7%. The inhibition in test [20] was determined as 7.61%.

As for `COc1cc2ncn(-c3cc(OCc4ccccc4C(F)(F)F)c(C(N)=O)s3)c2cc1OC`, the inhibition in test [1] is 9.28%; in [2], 7.36%; in test [3] it was 7.43%; in [5] it was 3.5%; in [6], 2.54%; in test [7], 13.5%. The inhibition in test [8] is 3.75%; in test [9] it was 4.35%; in test [10], 2%; in test [11], 1.9%; in [12] it was 3.32%; in test [13] it was 4.7%. Further, the inhibition is -0.41% in test [14]; 3.23% in [15]; -0.35% in [16]; 7.13% in test [17]; 11.3% in test [18]; 23.3% in test [19]. In addition, the inhibition in test [20] is 14.9%.

Source of the values: ChEMBL document CHEMBL1961873, “Compounds: GSK PKIS; Assays: Nanosyn kinase panel” (2012).
